Experimental data: PubChem BioAssay (Tox21)
Records with an inconclusive call do not appear. Activity calls are given as the source filed them. Unless noted, calls follow the shape of the dose curve; as a rule, active = well fitted curve in the direction sought with a large enough effect in the repeat runs; inconclusive = weak or mixed curves; inactive = no such curve, though single readings can be large; an effect the other way counts as inactive or inconclusive.

What was measured:
[1] = qHTS assay to identify small molecule antagonists of the thyroid receptor (TR) signaling pathway (AID 743065); also: nearly all actives have a fitted effect of over 55% in size; also: potency is read from the fitted curve at half-maximal effect
Summary of the method: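 Antagonism measured as loss of luciferase signal in GH3 cells stably carrying a TRE-luciferase reporter, co-treated with compound and T3 (1 nM final) for 23.5 h at 37 C. Viability was read in the same well by CellTiter-Fluor.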

[2] = tested on: thyroid hormone receptor (rat, GH3 cells); experiment: qHTS assay to identify small molecule agonists of the thyroid receptor (TR) signaling pathway (AID 743066; calls by dose curve)
[3] = biological target: Estrogen receptor (Homo sapiens) (UniProt P03372); experiment: qHTS assay to identify small molecule antagonists of the estrogen receptor alpha (ER-alpha) signaling pathway (AID 743069; active = well fitted curve in the direction sought with a large enough effect in the signal ratio in the repeat runs, not every such curve was filed as active; the % refers to the signal ratio)
Summary of the method: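 ER-alpha-UAS-bla GripTite HEK293 line; 2% charcoal-stripped FBS overnight; plated, 4 hr 37C/5% CO2; cpd in DMSO + 17beta-estradiol, 18 hr 37C; LiveBLAzer B/G FRET substrate 2 hr RT; fluorescence intensity.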

[4] = qHTS assay to identify small molecule antagonists of the estrogen receptor alpha (ER-alpha) signaling pathway - cell viability counter screen (AID 743074; calls by dose curve;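 also: HEK293 cells carrying ER-alpha-UAS-bla reporter stimulated with 17beta-estradiol; nearly all actives have a fitted effect of over 45% in size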)
[5] = biological target: Estrogen receptor (Homo sapiens) (UniProt P03372); experiment: qHTS assay to identify small molecule agonists of the estrogen receptor alpha (ER-alpha) signaling pathway (AID 743075; calls by dose curve;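 also: HEK293 GripTite cells with ER-alpha and UAS-driven beta-lactamase reporter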)
[6] = biological target: Estrogen receptor (Homo sapiens) (UniProt P03372); experiment: qHTS assay to identify small molecule agonists of the estrogen receptor alpha (ER-alpha) signaling pathway using the BG1 cell line (AID 743079); conditions: BG1Luc4E2 cells, ERE-luciferase agonist, 22 h; activation: at 70.3 µM (top of the series); also: nearly all actives have a fitted effect of over 20% in size; also: potency is read from the fitted curve at half-maximal effect
[7] = qHTS assay to identify small molecule antagonists of the estrogen receptor alpha (ER-alpha) signaling pathway using the BG1 cell line (AID 743080; calls by dose curve;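 also: BG1 cells stimulated with 17beta-estradiol alongside compound; nearly all actives have a fitted effect of over 25% in size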)
Summary of the method: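 Seeding, 24 h rest, compound transfer from DMSO, 17beta-estradiol addition, 21.5 h incubation, CellTiter-Fluor (30 min, 37 C), then ONE-Glo (30 min, room temperature): this sequence was run on BG1-Luc-4E2 reporter cells.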

[8] = qHTS assay to identify small molecule antagonists of the estrogen receptor alpha (ER-alpha) signaling pathway using the BG1 cell line - cell viability counter screen (AID 743081);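 also: compound given together with 17beta-estradiol as the ER stimulus; nearly all actives have a fitted effect of over 45% in size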
[9] = biological target: Aromatase (Homo sapiens) (UniProt P11511); experiment: qHTS assay to identify aromatase inhibitors (AID 743083); also: nearly all actives have a fitted effect of over 55% in size
[10] = qHTS assay to identify aromatase inhibitors - cell viability counter screen (AID 743084);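 also: cells stimulated with testosterone during compound exposure; nearly all actives have a fitted effect of over 55% in size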

Measured: Potency

Sequence of Aromatase (Homo sapiens) (P11511 whole entry, looked up): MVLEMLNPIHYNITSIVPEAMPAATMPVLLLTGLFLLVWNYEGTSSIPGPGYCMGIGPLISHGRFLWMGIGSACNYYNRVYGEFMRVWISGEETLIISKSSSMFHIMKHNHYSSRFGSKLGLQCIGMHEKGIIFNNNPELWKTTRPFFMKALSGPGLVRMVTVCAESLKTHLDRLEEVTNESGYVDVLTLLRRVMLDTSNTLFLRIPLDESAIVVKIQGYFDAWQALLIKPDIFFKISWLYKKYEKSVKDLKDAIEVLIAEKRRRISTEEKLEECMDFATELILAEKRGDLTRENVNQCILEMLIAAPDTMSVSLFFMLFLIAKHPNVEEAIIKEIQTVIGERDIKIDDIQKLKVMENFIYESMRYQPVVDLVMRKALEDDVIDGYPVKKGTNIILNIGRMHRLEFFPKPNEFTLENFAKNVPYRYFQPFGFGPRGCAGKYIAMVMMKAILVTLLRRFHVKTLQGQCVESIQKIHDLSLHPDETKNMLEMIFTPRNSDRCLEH
Sequence of Estrogen receptor (Homo sapiens) (P03372 whole entry, looked up): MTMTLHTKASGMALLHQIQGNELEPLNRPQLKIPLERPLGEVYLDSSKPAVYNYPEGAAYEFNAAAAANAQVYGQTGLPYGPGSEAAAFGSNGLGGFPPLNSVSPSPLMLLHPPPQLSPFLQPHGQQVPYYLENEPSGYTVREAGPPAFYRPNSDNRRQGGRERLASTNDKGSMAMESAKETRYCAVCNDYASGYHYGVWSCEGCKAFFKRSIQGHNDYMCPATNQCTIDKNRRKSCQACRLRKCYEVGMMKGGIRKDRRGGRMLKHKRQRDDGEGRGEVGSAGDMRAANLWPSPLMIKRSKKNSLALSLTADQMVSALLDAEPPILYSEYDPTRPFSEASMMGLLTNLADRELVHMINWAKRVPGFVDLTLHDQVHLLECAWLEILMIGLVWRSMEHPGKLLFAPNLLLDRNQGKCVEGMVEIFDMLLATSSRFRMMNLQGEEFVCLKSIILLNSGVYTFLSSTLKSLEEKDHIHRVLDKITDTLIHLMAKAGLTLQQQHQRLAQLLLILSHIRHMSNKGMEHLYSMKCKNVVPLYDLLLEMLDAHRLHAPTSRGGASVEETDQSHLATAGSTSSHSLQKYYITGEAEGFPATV

CCOC(=O)CC(=O)C(=O)OCC
inactive: [1] | [2] | [3] | [4] | [5] | [6] | [7] | [8] | [9]

CC(CCO)CCc1ccccc1 (centres undefined)
inactive: [1] | [2] | [3] | [4] | [5] | [6] | [7] | [8] | [9] | [10]

CC#N
inactive: [1] | [2] | [3] | [4] | [5] | [6] | [7] | [8] | [9] | [10]

CC(C)(CCl)c1ccccc1
inactive: [1] | [2] | [3] | [4] | [5] | [6] | [7] | [8] | [9] | [10]

CCC(=O)OC/C=C/c1ccccc1
inactive: [1] | [2] | [3] | [4] | [5] | [7] | [8] | [9] | [10]
active: [6] 68.6 µM

COC(=O)CC(=O)C(C)(C)C
inactive: [1] | [2] | [3] | [4] | [5] | [6] | [7] | [8] | [9] | [10]

COCC(O)CO (centres undefined)
inactive: [1] | [2] | [3] | [4] | [5] | [6] | [7] | [8] | [9] | [10]

CN1CCN(c2c(F)cc3c(=O)c(C(=O)O)cn4c3c2OCN4C)CC1
active: [6] 23.7 µM
inactive: [1] | [2] | [3] | [4] | [5] | [7] | [8] | [9] | [10]

CCCCC(CC)COC(=O)COc1ccc(Cl)cc1C (centres undefined)
inactive: [1] | [2] | [3] | [4] | [5] | [6] | [7] | [8] | [9] | [10]

CC(C)=CC=O
inactive: [1] | [2] | [3] | [4] | [5] | [6] | [7] | [8] | [9] | [10]

CC(Cl)C(Cl)Cl (centres undefined)
inactive: [1] | [2] | [3] | [4] | [5] | [6] | [7] | [8] | [9] | [10]

CCC(C(=O)OCCN(CC)CC)c1ccccc1 (centres undefined)
inactive: [1] | [2] | [3] | [4] | [5] | [6] | [7] | [8] | [9] | [10]

COc1ccc(CCC(=O)c2c(O)cc(O[C@@H]3O[C@H](CO)[C@@H](O)[C@H](O)[C@H]3O[C@@H]3O[C@@H](C)[C@H](O)[C@@H](O)[C@H]3O)cc2O)cc1O
inactive: [1] | [2] | [3] | [4] | [5] | [6] | [7] | [8] | [9] | [10]

CC(=O)OCC(=O)[C@H]1CC[C@H]2[C@@H]3CCC4=CC(=O)CC[C@]4(C)[C@H]3CC[C@]12C
active: [1] 13.3 µM | [6] 4.22 µM
inactive: [2] | [3] | [4] | [5] | [7] | [8] | [9] | [10]

CCC(C(=O)OCCOCCN(CC)CC)c1ccccc1 (centres undefined)
inactive: [1] | [2] | [3] | [4] | [5] | [6] | [7] | [8] | [9] | [10]

CCOC(=O)OCC
inactive: [1] | [2] | [3] | [4] | [5] | [6] | [7] | [8] | [9] | [10]

ON(Cc1ccccc1)Cc1ccccc1
inactive: [1] | [2] | [3] | [4] | [5] | [6] | [7] | [8] | [9] | [10]

CC(C)OCC1CO1 (centres undefined)
inactive: [1] | [2] | [3] | [4] | [5] | [6] | [7] | [8] | [9] | [10]

CC(C)CCCCCCOC(=O)CCCCC(=O)OCCCCCCC(C)C
inactive: [1] | [2] | [3] | [4] | [5] | [6] | [7] | [8] | [9] | [10]

CCCCCCCCCCCCCCCCBr
inactive: [1] | [2] | [3] | [4] | [5] | [6] | [7] | [8] | [9] | [10]

O=C(O)c1cccc(O)c1
inactive: [1] | [2] | [3] | [4] | [5] | [6] | [7] | [8] | [9] | [10]

CCOC(=N)CC(=O)OCC
inactive: [1] | [2] | [3] | [4] | [5] | [6] | [7] | [8] | [9] | [10]
